From PubChem BioAssay (Tox21)
A number with no mark means an inactive call. Records with an inconclusive call do not appear. A call without a number means that no potency is given here. Activity calls are given as the source filed them. Calls come from the whole dose curve; as a rule, active = well fitted curve in the direction sought with a large enough effect in the repeat runs; inconclusive = weak or mixed curves; inactive = no such curve, though single readings can be large; an effect the other way counts as inactive or inconclusive.

Experiments:
[1] = Caspase-3/7 induction in HepG2 cells by small molecules, qHTS assay (AID 1346978); note: nearly all actives have a fitted effect of over 15% in size
In short: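 Caspase-3/7 induction was measured by Caspase-Glo 3/7 luminescence (30 min, room temperature) after a 17 hr compound exposure of wild-type HepG2 cells seeded at 2,000 per well and pre-incubated 5 hr.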

[2] = Caspase-3/7 induction in CHO-K1 cells by small molecules, qHTS cell viability counter screen (AID 1346979); note: nearly all actives have a fitted effect of over 35% in size
In short: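 Cells (CHO-K1, wild type) are plated at 1,500 per well and incubated 5hr. Test compounds in DMSO are then pinned in, followed by 16hr at 37C and 5% CO2. Viability is read by CellTiter-Fluor fluorescence after 1hr.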

[3] = Caspase-3/7 induction in CHO-K1 cells by small molecules, qHTS assay (AID 1346980); note: nearly all actives have a fitted effect of over 15% in size
In short: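 Luminescent Caspase-Glo 3/7 read (30min, room temperature) quantified apoptosis induction. Cells were wild-type CHO-K1, treated with compound for 17hr at 37 C and 5% CO2.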

[4] = Caspase-3/7 induction in HepG2 cells by small molecules, qHTS cell viability counter screen (AID 1346981); note: series mostly up to about 92 µM; nearly all actives have a fitted effect of over 30% in size
In short: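 Steps: seed 2,000 HepG2 cells per well; incubate 5 hr at 37 C; pin-add compounds in DMSO; incubate 16 hr; add CellTiter-Fluor; after 1 hr at 37 C and 5% CO2, read fluorescence.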

[5] = molecular target: Nuclear receptor subfamily 1 group I member 2 (Homo sapiens) (UniProt O75469); assay: Human pregnane X receptor (PXR) small molecule agonists, qHTS assay (AID 1346982); note: nearly all actives have a fitted effect of over 35% in size; note: potency is the fitted concentration of half-maximal effect
Nuclear receptor subfamily 1 group I member 2 (Homo sapiens), sequence (O75469 whole entry, looked up): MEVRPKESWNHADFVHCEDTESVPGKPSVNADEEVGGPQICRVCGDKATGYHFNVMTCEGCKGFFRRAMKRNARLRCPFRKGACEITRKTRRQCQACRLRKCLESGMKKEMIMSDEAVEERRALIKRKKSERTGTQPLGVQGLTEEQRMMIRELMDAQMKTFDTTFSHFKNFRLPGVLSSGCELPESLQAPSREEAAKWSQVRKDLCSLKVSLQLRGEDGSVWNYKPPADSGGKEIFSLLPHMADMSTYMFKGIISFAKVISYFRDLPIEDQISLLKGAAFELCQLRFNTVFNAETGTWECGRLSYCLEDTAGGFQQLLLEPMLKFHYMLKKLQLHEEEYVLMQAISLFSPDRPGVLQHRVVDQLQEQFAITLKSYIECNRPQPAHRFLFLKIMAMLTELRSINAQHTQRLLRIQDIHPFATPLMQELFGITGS
In short: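 Agonist mode qHTS: PXR-Luc HepG2 cells plated 5 hr before DMSO-dissolved compounds were pinned in, cultured 24 hr at 37 C, 5% CO2; ONE-Glo luminescence readout.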

[6] = molecular target: Cytochrome P450 2D6 (Homo sapiens) (UniProt P10635); assay: Cytochrome P450 Family 2 Subfamily D Member 6 (CYP2D6) small molecule antagonists: luciferase reporter qHTS assay (AID 1671196); note: nearly all actives have a fitted effect of over 50% in size; note: potency is the fitted concentration of half-maximal effect
Cytochrome P450 2D6 (Homo sapiens), sequence (P10635 whole entry, looked up): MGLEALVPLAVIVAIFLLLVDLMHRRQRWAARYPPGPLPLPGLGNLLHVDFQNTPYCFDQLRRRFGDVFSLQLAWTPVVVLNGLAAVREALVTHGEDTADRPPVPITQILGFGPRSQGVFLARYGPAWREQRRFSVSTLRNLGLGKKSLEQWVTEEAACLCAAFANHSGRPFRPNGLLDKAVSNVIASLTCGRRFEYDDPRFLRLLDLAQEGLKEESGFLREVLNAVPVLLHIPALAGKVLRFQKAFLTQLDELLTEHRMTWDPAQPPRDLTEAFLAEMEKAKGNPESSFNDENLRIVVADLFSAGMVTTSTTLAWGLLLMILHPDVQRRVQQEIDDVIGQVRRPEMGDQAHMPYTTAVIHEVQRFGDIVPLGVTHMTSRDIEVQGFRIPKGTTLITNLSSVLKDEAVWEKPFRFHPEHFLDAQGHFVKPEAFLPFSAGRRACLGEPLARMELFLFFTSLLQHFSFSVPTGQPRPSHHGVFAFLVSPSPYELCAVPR
In short: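 P450-Glo format: CYP2D6 converts a proluciferin substrate to luciferin in an NADPH-driven reaction lasting 1 h at room temperature. Light output, proportional to CYP2D6 activity, reflects interference by test chemicals.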

[7] = molecular target: Cytochrome P450 2C19 (Homo sapiens) (UniProt P33261); assay: Cytochrome P450 Family 2 Subfamily C Member 19 (CYP2C19) small molecule antagonists: luciferase reporter qHTS assay (AID 1671197); note: nearly all actives have a fitted effect of over 65% in size; note: potency is the fitted concentration of half-maximal effect
Cytochrome P450 2C19 (Homo sapiens), sequence (P33261 whole entry, looked up): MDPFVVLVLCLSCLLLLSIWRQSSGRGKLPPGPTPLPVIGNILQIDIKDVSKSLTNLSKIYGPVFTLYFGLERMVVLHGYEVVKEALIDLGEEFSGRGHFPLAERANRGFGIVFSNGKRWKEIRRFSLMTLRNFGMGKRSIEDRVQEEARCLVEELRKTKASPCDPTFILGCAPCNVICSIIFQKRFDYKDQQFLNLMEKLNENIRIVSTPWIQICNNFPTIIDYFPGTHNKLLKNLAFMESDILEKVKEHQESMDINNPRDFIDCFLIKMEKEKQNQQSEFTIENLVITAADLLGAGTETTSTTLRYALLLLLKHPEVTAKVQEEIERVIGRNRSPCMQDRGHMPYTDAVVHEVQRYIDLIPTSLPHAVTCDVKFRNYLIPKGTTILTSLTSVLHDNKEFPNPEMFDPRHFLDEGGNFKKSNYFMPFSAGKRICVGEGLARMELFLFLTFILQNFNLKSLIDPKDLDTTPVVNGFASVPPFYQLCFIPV
In short: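 Enzyme-substrate mix with proluciferin substrate (P450-Glo CYP2C19 system) preincubated with compounds 10 min at room temperature; NADPH regeneration solution added, 37C for 1 h; detection reagent stops reaction, luminescence read after 20 min. Ketoconazole positive control.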

[8] = molecular target: Cytochrome P450 2C9 (Homo sapiens) (UniProt P11712); assay: Cytochrome P450 Family 2 Subfamily C Member 9 (CYP2C9) small molecule antagonists: luciferase reporter qHTS assay (AID 1671198); note: nearly all actives have a fitted effect of over 50% in size; note: potency is the fitted concentration of half-maximal effect
Cytochrome P450 2C9 (Homo sapiens), sequence (P11712 whole entry, looked up): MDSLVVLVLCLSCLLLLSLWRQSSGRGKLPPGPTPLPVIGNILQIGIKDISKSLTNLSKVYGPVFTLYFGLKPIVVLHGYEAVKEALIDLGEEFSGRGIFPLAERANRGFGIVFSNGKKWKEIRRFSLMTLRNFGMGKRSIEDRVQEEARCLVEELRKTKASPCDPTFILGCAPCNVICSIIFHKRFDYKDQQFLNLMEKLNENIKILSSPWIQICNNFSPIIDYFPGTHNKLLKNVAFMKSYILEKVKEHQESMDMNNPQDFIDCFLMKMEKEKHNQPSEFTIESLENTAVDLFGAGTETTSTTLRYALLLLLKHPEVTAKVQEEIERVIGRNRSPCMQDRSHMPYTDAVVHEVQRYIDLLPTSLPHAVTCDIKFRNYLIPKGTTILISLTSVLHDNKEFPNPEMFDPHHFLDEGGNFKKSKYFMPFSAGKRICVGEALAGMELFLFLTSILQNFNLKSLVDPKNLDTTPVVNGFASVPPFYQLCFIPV
In short: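 Enzyme-substrate mix preincubated with compound 10 min at room temperature; reaction started with NADPH regeneration solution, 1 h 37C. Luminescent luciferin product read after 20 min detection reagent.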

[9] = molecular target: Voltage-gated inwardly rectifying potassium channel KCNH2 (Homo sapiens) (UniProt Q12809); assay: Human Ether-a-go-go-Related Gene (hERG) channel small molecule antagonists: fluorescence cell-based qHTS assay (AID 1671200);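 note: hERG-expressing U2OS cells given a thallium stimulus after FluxOR II dye loading; series mostly up to about 77 µM; nearly all actives have a fitted effect of over 50% in size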
Voltage-gated inwardly rectifying potassium channel KCNH2 (Homo sapiens), sequence (Q12809 whole entry, looked up): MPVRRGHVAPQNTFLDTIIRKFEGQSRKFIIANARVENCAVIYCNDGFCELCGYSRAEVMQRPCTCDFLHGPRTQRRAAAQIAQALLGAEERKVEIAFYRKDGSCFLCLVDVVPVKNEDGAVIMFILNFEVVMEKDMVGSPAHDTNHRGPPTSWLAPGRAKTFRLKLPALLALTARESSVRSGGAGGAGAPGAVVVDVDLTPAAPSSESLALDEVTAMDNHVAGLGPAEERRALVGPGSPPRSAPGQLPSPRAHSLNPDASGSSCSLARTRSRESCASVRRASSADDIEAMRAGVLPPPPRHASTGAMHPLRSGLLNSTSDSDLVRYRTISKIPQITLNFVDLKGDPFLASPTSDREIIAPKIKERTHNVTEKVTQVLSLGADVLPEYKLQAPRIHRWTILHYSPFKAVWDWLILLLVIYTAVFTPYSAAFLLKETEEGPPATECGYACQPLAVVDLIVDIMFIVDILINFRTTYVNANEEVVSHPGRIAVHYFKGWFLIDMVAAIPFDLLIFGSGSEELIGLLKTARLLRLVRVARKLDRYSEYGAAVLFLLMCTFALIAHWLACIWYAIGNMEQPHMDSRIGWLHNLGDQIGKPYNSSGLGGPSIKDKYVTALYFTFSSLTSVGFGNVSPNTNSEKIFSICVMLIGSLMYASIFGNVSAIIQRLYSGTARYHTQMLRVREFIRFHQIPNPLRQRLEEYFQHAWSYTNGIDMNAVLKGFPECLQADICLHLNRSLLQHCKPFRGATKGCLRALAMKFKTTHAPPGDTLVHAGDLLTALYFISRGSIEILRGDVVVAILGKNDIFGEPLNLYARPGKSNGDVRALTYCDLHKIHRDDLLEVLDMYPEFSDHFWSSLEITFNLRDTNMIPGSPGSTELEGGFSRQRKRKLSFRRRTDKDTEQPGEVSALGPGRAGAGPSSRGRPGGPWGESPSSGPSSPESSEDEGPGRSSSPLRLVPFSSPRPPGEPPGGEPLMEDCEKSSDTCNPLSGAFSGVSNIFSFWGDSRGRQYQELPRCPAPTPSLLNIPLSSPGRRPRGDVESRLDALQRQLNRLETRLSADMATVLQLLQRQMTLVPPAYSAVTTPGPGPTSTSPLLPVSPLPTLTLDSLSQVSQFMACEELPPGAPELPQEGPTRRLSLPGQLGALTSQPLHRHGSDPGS
In short: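 Channel function was assessed by thallium flux. Cells seeded the previous day and kept at 37 C took up FluxOR II dye over 1 h in the dark at room temperature, then sat another 10 min before stimulation.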

[10] = molecular target: Cytochrome P450 3A4 (Homo sapiens) (UniProt P08684); assay: Cytochrome P450 Family 3 Subfamily A Member 4 (CYP3A4) small molecule antagonists: luciferase reporter qHTS assay (AID 1671201); note: nearly all actives have a fitted effect of over 50% in size; note: potency is the fitted concentration of half-maximal effect
Cytochrome P450 3A4 (Homo sapiens), sequence (P08684 whole entry, looked up): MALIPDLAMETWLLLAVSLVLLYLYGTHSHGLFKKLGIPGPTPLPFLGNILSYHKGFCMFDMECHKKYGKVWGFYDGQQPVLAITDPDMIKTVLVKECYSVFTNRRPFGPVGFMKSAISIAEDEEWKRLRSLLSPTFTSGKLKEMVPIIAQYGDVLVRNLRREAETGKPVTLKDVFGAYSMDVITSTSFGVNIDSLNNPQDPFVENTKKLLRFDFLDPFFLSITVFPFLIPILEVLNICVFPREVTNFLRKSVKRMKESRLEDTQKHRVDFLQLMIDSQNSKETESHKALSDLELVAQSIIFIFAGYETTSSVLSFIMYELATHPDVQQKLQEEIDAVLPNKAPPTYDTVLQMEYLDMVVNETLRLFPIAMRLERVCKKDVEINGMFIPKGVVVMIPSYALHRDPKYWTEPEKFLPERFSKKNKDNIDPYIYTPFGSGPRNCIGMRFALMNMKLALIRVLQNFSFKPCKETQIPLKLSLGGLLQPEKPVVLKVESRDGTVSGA
In short: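 Compounds in DMSO were pin-transferred onto CYP3A4 enzyme-substrate mix and held 10 min at room temperature. NADPH regenerating solution started the reaction for 1 h; luciferin detection reagent stopped it, and luminescence was read after 20 min.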

[11] = Human pregnane X receptor (PXR) small molecule agonists, qHTS cell viability counter screen (AID 1346977); note: nearly all actives have a fitted effect of over 50% in size
In short: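 PXR-Luc HepG2, 2,000 cells/well, 5% charcoal-stripped FBS; 5hr settle; cpd 24hr, 37C/5% CO2; CellTiter-Fluor at 23hr, read 1hr later (fluorescence).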

[12] = molecular target: Nuclear receptor subfamily 1 group I member 2 (Rattus norvegicus) (UniProt Q9R1A7); assay: Rat pregnane X receptor (rPXR) activation by small molecules, qHTS assay (AID 1346983); details: rPXR luciferase reporter cells, One-Glo luminescence, 24 h; active compounds read high; note: nearly all actives have a fitted effect of over 20% in size
Nuclear receptor subfamily 1 group I member 2 (Rattus norvegicus), sequence (Q9R1A7 whole entry, looked up): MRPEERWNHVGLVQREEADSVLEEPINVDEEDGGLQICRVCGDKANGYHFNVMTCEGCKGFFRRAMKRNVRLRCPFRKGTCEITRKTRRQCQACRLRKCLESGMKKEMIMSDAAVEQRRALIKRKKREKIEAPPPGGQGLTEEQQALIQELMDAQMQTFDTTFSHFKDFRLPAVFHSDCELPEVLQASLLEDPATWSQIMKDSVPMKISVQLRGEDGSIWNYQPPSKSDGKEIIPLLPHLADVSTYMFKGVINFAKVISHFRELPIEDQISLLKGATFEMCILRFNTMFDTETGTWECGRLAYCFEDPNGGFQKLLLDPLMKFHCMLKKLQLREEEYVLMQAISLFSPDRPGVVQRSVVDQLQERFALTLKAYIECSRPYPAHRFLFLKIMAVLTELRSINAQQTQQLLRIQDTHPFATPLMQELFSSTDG
In short: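 Luminescent readout (One-Glo luciferase, 30 min room temperature) followed 24 hr compound treatment at 37 C of rPXR cells plated 2,000 per well and preincubated 5hr; qHTS format with compounds delivered in DMSO.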

[13] = molecular target: Nuclear receptor subfamily 1 group I member 2 (Homo sapiens) (UniProt O75469); assay: CYP3A4 induction through human pregnane X receptor (PXR) by small molecules, qHTS assay (AID 1346984); note: nearly all actives have a fitted effect of over 40% in size
In short: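 Steps: seed DPX-2 cells, 5 hr at 37C; pin-transfer compounds; 24 hr at 37C; add Luciferin-IPA (3uM final), 3 hr at 37C; add One-Glo, 30 min RT; read luminescence.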

[14] = molecular target: Cytochrome P450 1A2 (Homo sapiens) (UniProt P05177); assay: Cytochrome P450 Family 1 Subfamily A Member 2 (CYP1A2) small molecule antagonists: luciferase reporter qHTS assay (AID 1671199); note: nearly all actives have a fitted effect of over 50% in size; note: potency is the fitted concentration of half-maximal effect
Cytochrome P450 1A2 (Homo sapiens), sequence (P05177 whole entry, looked up): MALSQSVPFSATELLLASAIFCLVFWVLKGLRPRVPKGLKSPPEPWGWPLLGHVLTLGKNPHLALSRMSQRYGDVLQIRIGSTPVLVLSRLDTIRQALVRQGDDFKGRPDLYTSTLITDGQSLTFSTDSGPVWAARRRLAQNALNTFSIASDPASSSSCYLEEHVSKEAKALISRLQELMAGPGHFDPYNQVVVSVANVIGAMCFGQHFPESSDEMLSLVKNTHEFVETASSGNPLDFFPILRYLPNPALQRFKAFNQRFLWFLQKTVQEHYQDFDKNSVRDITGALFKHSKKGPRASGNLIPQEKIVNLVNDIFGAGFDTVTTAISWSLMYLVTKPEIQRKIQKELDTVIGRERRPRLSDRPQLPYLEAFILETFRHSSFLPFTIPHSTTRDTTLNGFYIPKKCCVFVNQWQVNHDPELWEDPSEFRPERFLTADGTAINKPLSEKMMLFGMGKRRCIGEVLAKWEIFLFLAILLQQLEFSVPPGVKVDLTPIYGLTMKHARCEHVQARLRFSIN
In short: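 Inhibition of CYP1A2 conversion of proluciferin to luciferin, detected by luminescence. Reaction run 1 h at room temperature with NADPH regeneration after brief compound preincubation.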

[15] = molecular target: Nuclear receptor subfamily 1 group I member 2 (Homo sapiens) (UniProt O75469); assay: Human pregnane X receptor (PXR) activation by small molecules, qHTS assay (AID 1346985); note: nearly all actives have a fitted effect of over 40% in size
In short: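 DPX-2 cells (HepG2 co-transfected with a PXR response element and a CYP3A4-promoter luciferase construct) were seeded at 2,000 per well, rested 5 hr at 37C, then exposed to DMSO-dissolved compounds for 24 hr. Activation was read as luciferase luminescence.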

For C=CCCCCCCCCCCCC, the Potency [1] was “inactive”, the Potency [2] was “inactive” and the outcome [3] was “inactive”. For the same molecule, the Potency [4] was “inactive”, the Potency [5] was “inactive” and the Potency [6] was “inactive”. The Potency [7] was “inactive”, the Potency [8] was “inactive” and the Potency [9] was “inactive”. For the same molecule, the Potency [10] was “inactive”.

For CN(CCOc1ccc(NS(C)(=O)=O)cc1)CCc1ccc(NS(C)(=O)=O)cc1, the Potency [11] was “inactive”, the Potency [2] was “inactive” and the outcome [3] was “inactive”. For the same molecule, the Potency [5] was “inactive”, the max activation [12] was -6.17% and the Potency [13] was “inactive”. The Potency [7] was “inactive”, the Potency [8] was “inactive” and the Potency [14] was “inactive”.

With O=C(O)c1ccc(Cl)cc1Cl the Potency [11] was “inactive”, the Potency [2] was “inactive” and the outcome [3] was “inactive”. The Potency [5] was “inactive”, the Potency [6] was “inactive” and the Potency [7] was “inactive”. For the same molecule, the Potency [8] was “inactive”, the Potency [9] was “inactive” and the Potency [10] was “inactive”.

With C[C@@H](O)[C@H]1C(=O)N2C(C(=O)O)=C(SCCN=CN)C[C@H]12 the Potency [11] was “inactive”, the Potency [2] was “inactive” and the outcome [3] was “inactive”. For the same molecule, the Potency [4] was “inactive”, the max activation [12] was -4.86% and the Potency [13] was “inactive”. For the same molecule, the Potency [15] was “inactive”, the Potency [6] was “inactive” and the Potency [14] was “inactive”. For the same molecule, the Potency [9] was “inactive” and the Potency [10] was “inactive”.

For NCCN1CCOCC1, the Potency [11] was “inactive”, the Potency [2] was “inactive” and the Potency [4] was “inactive”. For the same molecule, the Potency [9] was “inactive”.

For Nc1ccc(S(=O)(=O)Nc2ccc(Cl)nn2)cc1, the Potency [1] was “inactive”, the Potency [2] was “inactive” and the outcome [3] was “inactive”. For the same molecule, the Potency [4] was “inactive”, the Potency [5] was “inactive” and the max activation [12] was -0.0524%. The Potency [13] was “inactive”, the Potency [15] was “inactive” and the Potency [6] was “inactive”. The Potency [7] was “inactive”, the Potency [9] was “inactive” and the Potency [10] was “inactive”.

For CC1(CO)CN(c2ccccc2)NC1=O (configuration not stated), the Potency [1] was “inactive”, the Potency [2] was “inactive” and the outcome [3] was “inactive”. For the same molecule, the Potency [4] was “inactive”, the Potency [5] was 61.1 µM (active) and the Potency [6] was 28.3 µM (active). The Potency [7] was 20 µM (active), the Potency [8] was 25.2 µM (active) and the Potency [14] was 35.6 µM (active). For the same molecule, the Potency [9] was “inactive” and the Potency [10] was 31.7 µM (active).

For CC(=C(CCOC(=O)C(C)C)SSC(CCOC(=O)C(C)C)=C(C)N(C=O)Cc1cnc(C)nc1N)N(C=O)Cc1cnc(C)nc1N, the Potency [11] was “inactive”, the Potency [2] was “inactive” and the outcome [3] was “inactive”. For the same molecule, the Potency [5] was “inactive”, the max activation [12] was -2.83% and the Potency [13] was “inactive”. The Potency [15] was “inactive”, the Potency [6] was “inactive” and the Potency [7] was “inactive”. The Potency [8] was “inactive” and the Potency [9] was “inactive”.

For c1ccc2c(c1)ccc1c3ccccc3ccc21, the Potency [11] was “inactive”, the Potency [2] was “inactive” and the outcome [3] was “inactive”. For the same molecule, the Potency [5] was “inactive”, the Potency [6] was “inactive” and the Potency [7] was “inactive”. For the same molecule, the Potency [8] was “inactive”, the Potency [14] was 0.725 µM (active) and the Potency [9] was “inactive”. The Potency [10] was “inactive”.

In the case of CCCCCCCCCCCCCC, the Potency [11] is reported as “inactive”, the Potency [2] is reported as “inactive” and the outcome [3] is reported as “inactive”. For the same molecule, the Potency [5] was “inactive”, the Potency [6] was “inactive” and the Potency [7] was “inactive”. For the same molecule, the Potency [8] was “inactive”, the Potency [9] was “inactive” and the Potency [10] was “inactive”.

In the case of CC1=C(C(=O)O)N2C(=O)[C@@H](NC(=O)[C@H](N)c3ccc(O)cc3)[C@H]2SC1, the Potency [11] is reported as “inactive”, the Potency [2] is reported as “inactive” and the outcome [3] is reported as “inactive”. For the same molecule, the Potency [4] was “inactive”, the max activation [12] was -3.3% and the Potency [9] was “inactive”.
